The values that follow come from PubChem BioAssay (NCATS).

Several values for one entry are separate records, joined by “and”; a condition that tells them apart may be missing. Identical values can stand only once. Results filed as inconclusive are left out. Activity calls are given as the source filed them. Unless noted, calls come from the whole dose curve; as a rule, active = well fitted curve in the direction sought with a large enough effect; inconclusive = small, poorly fitted or top-dose-only effect, or another doubt; inactive = no such curve, though single readings can be large; an effect the other way counts as inactive or inconclusive.

The nature of experiment [1]: Validation of Assay for Modulators of Lamin A Splicing (AID 1459; active = well fitted curve in the direction sought with a large enough effect in the signal ratio; the % refers to the signal ratio;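 note: cells exposed to compound for two days before reading; 0% is about no effect; ratio rise marks activators and ratio drop marks inhibitors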). In short, it runs like this:
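S3 HeLa cells stably expressing a lamin A-EGFP splicing minigene and DsRed2 were seeded at 600 cells/well in Opti-MEM with 2% FBS, pin-dosed, and incubated 48 hrs at 37 °C, 5% CO2. Laser-scanning cytometry (488 nm) gave GFP/RFP total intensity ratio.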

Experiment [2] is described as follows: qHTS Assay for Lipid Storage Modulators (AID 1519; calls by dose curve; for activity change, negative = inhibition: % is set by controls: 0 for no effect and ±100 for the full control effect). The note with it: Drosophila S3 cells, BODIPY lipid droplet/cell ratio, laser cytometry, cells loaded with oleic acid; for activity change, negative = inhibition: at 57.5 µM (top of the series). Put shortly: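 Cells seeded at 5,000 per well were treated with compounds over a concentration series and loaded with oleic acid (400 uM, as added). Lipid droplet fluorescence (488 nm excitation, 500-530 nm channel) was read by laser-scanning cytometry and normalized to 20 uM Triacsin C.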
In general terms: qHTS replaces the single test concentration by a dilution series.

Experiment [3] has as its target DNA repair nuclease/redox regulator APEX1 (Homo sapiens) (UniProt P27695). Put plainly: qHTS Validation Assay for Inhibitors of the Human Apurinic/apyrimidinic Endonuclease 1 (APE1) (AID 1705;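 note: TAMRA fluorescence gain over two minutes as APE1 cuts a quenched THF abasic duplex; % is set by controls: 0 for no effect and ±100 for the full control effect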). Put shortly:
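Human APE1 was preincubated with compound for 15 min at room temperature, then 50 nM (final) THF-abasic double-stranded DNA substrate bearing 5'-TAMRA and 3'-BHQ-2 was added. Incision-driven fluorescence rise (ex 525/em 598 nm) was read kinetically.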

A short description of experiment [4]: Counterscreen for APE1 Inhibitors: Fluorescent Dye Displacement Validation Assay (AID 1707).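 Note: plate controls were ThO with dsDNA and no compound for no effect and ThO without dsDNA for full effect.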 In short, it runs like this: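 ThO 250 nM + dsDNA 50 nM (THF abasic site, 5'-TAMRA), Tris-HCl pH7.5/50mM NaCl/2 mM MgCl2/0.01% Tween-20; compounds pin-transferred; ex 480/em 540 nm endpoint. Neutral = no compound; no-DNA ThO wells = negative control.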
The target in experiment [5] is Endonuclease 4 (Escherichia coli (strain K12)) (UniProt P0A6C1). Put plainly: Counterscreen for APE1 Inhibitors: qHTS Validation Assay for Inhibitors of Endonuclease IV (AID 1708). Note: % is set by controls: 0 for no effect and ±100 for the full control effect. In short, it runs like this:
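2 nM enzyme was preincubated with compounds for 15 min at room temperature in 50 mM Tris-HCl pH 7.5, 50 mM NaCl, 2 mM MgCl2, 1 mM DTT, 0.01% Tween-20. 50 nM THF-abasic TAMRA/BHQ-2 duplex substrate started the reaction.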

The nature of experiment [6]: qHTS for differential inhibitors of proliferation of Plasmodium falciparum line 7G8 (AID 1815).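 For activity change, negative = inhibition: plate controls were vehicle wells for no effect and reference inhibitor wells for full effect.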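 Note: parasite growth measured after three days of incubation.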 Note: potency is the fitted concentration of half-maximal effect.
Experiment [7] is described as follows: qHTS for differential inhibitors of proliferation of Plasmodium falciparum line GB4 (AID 1816).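 For activity change, negative = inhibition: 0% = vehicle DMSO and -100% = reference inhibitor.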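 Note: parasite growth measured after 72 h incubation.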 Note: potency is the fitted concentration of half-maximal effect. The note with it: Potency: Plasmodium falciparum GB4 proliferation inhibition.
Experiment [8] can be described thus: qHTS for differential inhibitors of proliferation of Plasmodium falciparum line 3D7 (AID 1876). Note: potency is the fitted concentration of half-maximal effect.
The nature of experiment [9]: qHTS for differential inhibitors of proliferation of Plasmodium falciparum line D10 (AID 1877).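 For activity change, negative = inhibition: plate controls were vehicle wells for no effect and reference inhibitor wells for full effect.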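 Note: parasites grown with compound for 72 h before DNA staining.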 Note: potency is the fitted concentration of half-maximal effect.
A short description of experiment [10]: qHTS for differential inhibitors of proliferation of Plasmodium falciparum line Dd2 (AID 1882).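 Note: compound exposure of 72 h on infected erythrocytes; plate controls were DMSO vehicle for no effect and 0.29 µM artemisinin for full effect; nearly all actives have a fitted effect of over 65% in size.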 The note with it: Potency: Plasmodium falciparum Dd2 proliferation inhibition. Put shortly:
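SYBR Green I DNA fluorescence read-out, ex 485/em 535 nm. Signals were normalized to 0.29 uM artemisinin and DMSO wells, then corrected using vehicle-only plates flanking each stack. Parasite growth ran 72 h in erythrocytes before lysis.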

The nature of experiment [11]: qHTS for differential inhibitors of proliferation of Plasmodium falciparum line W2 (AID 1883).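 For activity change, negative = inhibition: 0% = vehicle wells and -100% = control inhibitor wells.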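 Note: parasites grown with compound for 72 h before lysis and staining.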 Note: potency is the fitted concentration of half-maximal effect. The note with it: Potency: Plasmodium falciparum W2 proliferation inhibition.
A short description of experiment [12]: qHTS for differential inhibitors of proliferation of Plasmodium falciparum line HB3 (AID 1886).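 For activity change, negative = inhibition: plate controls were vehicle for no effect and reference inhibitor for full effect.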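 Note: parasites grown with compound for 72 h before SYBR Green readout.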 Note: potency is the fitted concentration of half-maximal effect. The note with it: Potency: Plasmodium falciparum HB3 proliferation inhibition.
Experiment [13] in a line: qHTS Assay for Modulators of Human Peripheral Myelin Protein 22 (PMP22) Expression/Activity (AID 1967; active = well fitted curve in the direction sought with a large enough effect in the signal ratio; the % refers to the signal ratio;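 note: 0% = untreated cells and 100% end not stated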). Put shortly:
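MSC80 mouse Schwann cells stably carrying Pmp22 promoter–green click beetle luciferase plus EF-alpha–red luciferase control were dosed for 24h at 37 °C. Dual-colour luminescence was filter-overlap corrected; %Activity came from green/red ratio versus untreated cells.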

The target in experiment [14] is Ferritin light chain (Equus caballus) (UniProt P02791). Put plainly: qHTS Validation Assay for Identification of Novel General Anesthetics (AID 2323). Note: % is set by controls: 0 for no effect and ±100 for the full control effect. Put shortly:
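Competitive displacement of profluorescent 1-aminoanthracene (1-AMA, 50% saturated solution in PBS) from 10 uM horse-spleen apoferritin. Compounds incubated 10 min at room temperature; fluorescence read at 380 nm excitation/535 nm emission, normalized to free 1-AMA and complex, fitted with four-parameter Hill equation.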

In experiment [15] the target is ATP-dependent DNA helicase Q1 (Homo sapiens) (UniProt P46063). Put plainly: qHTS Validation Assay for Inhibitors of RecQ-Like Dna Helicase 1 (RECQ1) (AID 2353).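 Note: plate controls were DMSO vehicle for no effect and enzyme-free control for full effect.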 Put shortly:
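50 nM RECQ1T1 preincubated 15 min with compound in Tris pH 8.0 buffer with MgCl2, DTT, Tween-20 and 2.5 ug/ml poly(dI-dC); started with 200 nM TAMRA/BHQ-2 forked duplex and 2 mM ATP. Unwinding read as fluorescence (525/598 nm), two reads 2 h apart.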

Experiment [16] can be described thus: High Content Imaging Cell-Based qHTS for Inhibitors of the mTORC1 Signaling Pathway in MEF (Tsc2-/-, p53-/-) Cells (AID 2666).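 Note: percent of cells scored positive for phospho-rpS6 Ser235/236 immunostaining by imaging.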 Put shortly:
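Read-out: % positive cells per well, with thresholds from highest- and lowest-signal wells, based on phospho-rpS6 (Ser235/236) intensity normalized to Hoechst nuclear stain. Cells: Tsc2-/-, p53-/- MEFs carrying empty vector; compound 24 hrs, 37 degree Celsius.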

The nature of experiment [17]: High Content Imaging Cell-Based qHTS for Inhibitors of the mTORC1 Signaling Pathway in MEF Cells (AID 2667).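 Note: Tsc2-/- p53-/- MEFs stably re-expressing wild-type Tsc2 exposed 24 h; plate controls were DMSO wells for no effect and rapamycin control wells for full effect.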 In short, it runs like this:
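MEF (Tsc2-/-, p53-/-, WT Tsc2 re-expressed); cpd 24 h, 37 °C; PFA fix; Alexa-488 anti-p-rpS6 Ser235/236, PI, Hoechst; IN Cell imaging; Hoechst/Alexa-488 intensity ratio; % active cells, thresholds set from rapamycin and DMSO wells.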

Experiment [18] addresses RecQ-like DNA helicase BLM (Homo sapiens) (UniProt P54132). Put plainly: qHTS Validation Assay for Inhibitors of Bloom's syndrome helicase (BLM) (AID 2364).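 Note: plate controls were DMSO vehicle for no effect and enzyme-free control for full effect.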 In short, it runs like this:
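BLM 50 nM in 25 mM Tris-HCl pH 8.0, 5 mM NaCl, 2 mM MgCl2, 1 mM DTT, 0.01% Tween-20, 2.5 ug/ml poly(dI-dC); 15 min cpd preinc, RT. Start: 200 nM forked DNA + 2 mM ATP (final). TAMRA read, 2 reads 2 h apart.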

Setting [19] is: measured here: cell count channel max response.
[20] abbreviates: measured here: lipid channel max response.

Sequence of ATP-dependent DNA helicase Q1 (Homo sapiens) (P46063 whole entry, looked up): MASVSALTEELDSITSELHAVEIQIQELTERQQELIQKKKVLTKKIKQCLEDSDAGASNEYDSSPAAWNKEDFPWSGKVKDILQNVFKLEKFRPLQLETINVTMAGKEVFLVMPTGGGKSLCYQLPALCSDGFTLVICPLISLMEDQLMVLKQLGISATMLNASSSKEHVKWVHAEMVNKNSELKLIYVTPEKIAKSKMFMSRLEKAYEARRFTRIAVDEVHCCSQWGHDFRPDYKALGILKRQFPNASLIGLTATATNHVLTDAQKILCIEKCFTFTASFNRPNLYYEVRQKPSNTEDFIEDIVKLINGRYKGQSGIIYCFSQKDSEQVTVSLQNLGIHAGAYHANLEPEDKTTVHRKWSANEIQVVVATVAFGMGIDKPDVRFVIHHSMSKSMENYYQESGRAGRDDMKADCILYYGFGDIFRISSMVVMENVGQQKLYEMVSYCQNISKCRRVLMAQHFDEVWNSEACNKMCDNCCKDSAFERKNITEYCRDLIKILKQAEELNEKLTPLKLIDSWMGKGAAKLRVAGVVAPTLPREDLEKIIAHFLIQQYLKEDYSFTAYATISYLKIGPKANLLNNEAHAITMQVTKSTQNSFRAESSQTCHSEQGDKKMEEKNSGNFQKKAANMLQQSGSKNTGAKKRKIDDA
Sequence of RecQ-like DNA helicase BLM (Homo sapiens) (P54132 whole entry, looked up): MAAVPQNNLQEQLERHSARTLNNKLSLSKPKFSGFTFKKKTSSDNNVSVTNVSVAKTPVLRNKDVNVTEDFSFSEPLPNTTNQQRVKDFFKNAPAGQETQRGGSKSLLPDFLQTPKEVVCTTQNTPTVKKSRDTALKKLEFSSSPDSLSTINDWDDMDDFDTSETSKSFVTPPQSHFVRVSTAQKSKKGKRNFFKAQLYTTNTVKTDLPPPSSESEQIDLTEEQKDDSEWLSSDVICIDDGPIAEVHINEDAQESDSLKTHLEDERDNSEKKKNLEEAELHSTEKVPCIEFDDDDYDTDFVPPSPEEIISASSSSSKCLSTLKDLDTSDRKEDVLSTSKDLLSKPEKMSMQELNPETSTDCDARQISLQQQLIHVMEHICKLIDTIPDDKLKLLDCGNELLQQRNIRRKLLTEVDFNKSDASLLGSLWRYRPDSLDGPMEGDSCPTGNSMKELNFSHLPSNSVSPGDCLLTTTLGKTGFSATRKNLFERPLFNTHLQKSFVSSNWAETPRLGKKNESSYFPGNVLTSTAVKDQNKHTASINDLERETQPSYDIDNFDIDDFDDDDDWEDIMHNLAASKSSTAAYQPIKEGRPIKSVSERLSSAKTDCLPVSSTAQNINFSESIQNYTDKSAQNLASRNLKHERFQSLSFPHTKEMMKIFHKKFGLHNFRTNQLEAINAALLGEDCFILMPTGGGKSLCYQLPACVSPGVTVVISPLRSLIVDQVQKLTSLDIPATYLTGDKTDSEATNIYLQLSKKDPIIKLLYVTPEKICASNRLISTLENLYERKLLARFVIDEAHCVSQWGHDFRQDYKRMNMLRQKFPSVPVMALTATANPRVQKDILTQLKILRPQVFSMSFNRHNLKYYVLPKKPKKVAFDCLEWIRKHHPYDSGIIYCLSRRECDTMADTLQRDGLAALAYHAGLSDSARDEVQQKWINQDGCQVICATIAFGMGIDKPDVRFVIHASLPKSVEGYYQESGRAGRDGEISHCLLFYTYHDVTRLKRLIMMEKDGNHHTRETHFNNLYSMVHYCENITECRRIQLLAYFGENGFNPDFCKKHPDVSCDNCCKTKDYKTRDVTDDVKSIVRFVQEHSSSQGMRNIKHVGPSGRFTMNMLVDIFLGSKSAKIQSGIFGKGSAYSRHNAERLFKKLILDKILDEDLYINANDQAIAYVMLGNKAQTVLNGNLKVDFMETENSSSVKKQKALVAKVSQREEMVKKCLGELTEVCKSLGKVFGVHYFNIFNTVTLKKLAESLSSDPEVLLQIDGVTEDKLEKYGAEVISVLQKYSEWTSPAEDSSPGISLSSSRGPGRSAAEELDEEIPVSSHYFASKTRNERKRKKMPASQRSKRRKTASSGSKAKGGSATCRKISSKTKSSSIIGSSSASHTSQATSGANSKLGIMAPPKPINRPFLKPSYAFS
Sequence of Ferritin light chain (Equus caballus) (P02791 2-175 limits assumed): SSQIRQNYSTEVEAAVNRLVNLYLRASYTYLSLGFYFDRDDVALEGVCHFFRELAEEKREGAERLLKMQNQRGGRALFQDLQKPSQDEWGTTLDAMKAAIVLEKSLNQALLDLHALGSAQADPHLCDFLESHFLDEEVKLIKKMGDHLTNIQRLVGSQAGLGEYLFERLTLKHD
Sequence of DNA repair nuclease/redox regulator APEX1 (Homo sapiens) (P27695 whole entry, looked up): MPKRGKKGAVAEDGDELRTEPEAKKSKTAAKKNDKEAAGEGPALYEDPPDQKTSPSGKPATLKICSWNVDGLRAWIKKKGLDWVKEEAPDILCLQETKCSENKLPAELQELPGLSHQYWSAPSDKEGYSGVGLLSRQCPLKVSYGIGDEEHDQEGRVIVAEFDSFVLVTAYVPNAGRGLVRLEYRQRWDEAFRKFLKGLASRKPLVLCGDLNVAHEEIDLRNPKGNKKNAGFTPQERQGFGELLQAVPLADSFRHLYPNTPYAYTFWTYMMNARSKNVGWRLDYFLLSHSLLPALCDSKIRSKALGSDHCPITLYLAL

Consider `O=C(O)CC[N+](=O)[O-]`, for which the call in [1], in experiment [13], in experiment [14] and in experiment [15] was inactive. In [2], the activity change, negative = inhibition is 1.53% (inactive) and -0.853% (inactive). The max response in [2] (setting [19]) is 11.6% and 14.1%; in experiment [2] (setting [20]) it was 18.9% and 15.4%. In addition, the Potency entry in experiment [3], in experiment [4], in experiment [5], in experiment [6], in [7] and in experiment [8] was “inactive” throughout. For the same compound, the Potency entry in experiment [9], in [10], in experiment [11], in experiment [12], in [16] and in experiment [17] was “inactive” in each case.
`c1ccc2sc(C3(N4CCCCC4)CCCCC3)cc2c1`: the result in [1], in experiment [14] and in experiment [15] was inactive. The activity change, negative = inhibition in experiment [2] was -6.45% (inactive) and -1.27% (inactive). Moreover, the max response was -3.55% and -30.8% in experiment [2] (setting [19]); 4.98% and -30.4% in experiment [2] (setting [20]). For the same compound, the Potency result in experiment [3], in [4], in experiment [5], in [18], in [16] and in experiment [17] was “inactive” throughout. Moreover, the Potency is 10 µM (active) in experiment [6]; 11.2 µM (active) in experiment [7]; 11.2 µM (active) in [8]; 10 µM (active) in experiment [9]; 7.94 µM (active) in experiment [11]; 11.2 µM (active) in [12].
On to `NCc1cc(=O)[nH]o1`, for which the outcome in experiment [1], in experiment [13], in experiment [14] and in experiment [15] was inactive. For the same compound, the activity change, negative = inhibition in experiment [2] is -0.672% (inactive). Besides, the max response came out at 5.31% in experiment [2] (setting [19]) and 4.46% in [2] (setting [20]). In addition, the Potency result in [3], in experiment [4], in [5], in experiment [6], in experiment [7] and in experiment [8] was “inactive” in each case. The Potency result in experiment [9], in experiment [10], in experiment [11], in experiment [12], in experiment [18] and in experiment [16] was “inactive” each time. The Potency entry in experiment [17] is “inactive”.
For `C[C@@H]1O[C@H](C[N+](C)(C)C)C[C@H]1O`, the outcome in [1], in experiment [13], in experiment [14] and in experiment [15] was inactive. Besides, the Potency entry in experiment [3], in [4], in [5], in [6], in [7] and in [8] was “inactive” throughout. Further, the Potency entry in experiment [9], in [10], in [11], in [12], in [18] and in experiment [16] was “inactive” throughout. The Potency result in [17] was “inactive”.
Turning to `CS(=N)(=O)CC[C@H](N)C(=O)O` (stereo partly drawn), the compound was called inactive in experiment [1], in experiment [14] and in experiment [15]. The activity change, negative = inhibition in [2] is -1.65% (inactive). In addition, the max response was 43.8% in [2] (setting [19]) and 40.4% in [2] (setting [20]). For the same compound, the Potency result in experiment [3], in experiment [4], in experiment [6], in experiment [7], in experiment [8] and in experiment [9] was “inactive” in each case. The Potency result in experiment [10], in experiment [11], in [12], in experiment [18], in experiment [16] and in experiment [17] was “inactive” in each case.
As to `C=CCN1CC[C@]23CCCCC2[C@H]1Cc1ccc(O)cc13` (stereo partly drawn), the result in [1], in [13], in [14] and in [15] was inactive. Besides, the Potency entry in experiment [3], in [4], in experiment [5], in experiment [8], in experiment [9] and in experiment [12] was “inactive” each time. In addition, the Potency entry in experiment [18], in [16] and in experiment [17] was “inactive” throughout. The figures for the Potency in [6], in experiment [7] and in experiment [11] were 11.2 µM (active), 11.2 µM (active) and 7.08 µM (active), respectively.
